Laboratory results reported in PubChem BioAssay (NCI).
Compounds without any hit were thinned out: in the full panel of roughly 83,000, 20% have a hit.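 Values shown are percent growth following 48 h exposure of cells in 96-well plates to a single concentration of compound; below 10 was considered active.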 Activity calls are given as the source filed them.

Each compound was assayed on A549/ATCC NSCLC (assay: NCI-60 one-dose screen, 48 h (100 = growth as untreated, 0 = no growth, -100 = all killed)). Details: 10 µM unless noted.

| SMILES | growth |
| --- | --- |
| Cc1ncc(-c2ccnc(Nc3ccc(S(C)(=O)=O)cc3)n2)n1C(C)C | 1.7% (active) |
| C/C=C/C=N/NC(=S)Nc1ccccc1 | 79.4% (inactive) |
| Cc1nn(-c2ccccc2)c2c1N=c1s/c(=C\c3cn(-c4ccccc4)nc3-c3ccc(Cl)cc3)c(=O)n1C(C)N2 (stereo not drawn) | 87.8% (inactive) |
| COc1cc2c(cc1OCCCN1Cc3ccc(OCCCCC(=O)N4CCC(CCN5CCCC5)CC4)cc3C1)N=C(N)C21CCCC1 | 85% (inactive) |

These compounds were tested on 786-0 renal in the same assay as above. Details: 10 µM unless noted.

| SMILES | growth |
| --- | --- |
| COc1cccc2cc(-c3nc(C4CCC(C(=O)O)CC4)n4ncnc(N)c34)[nH]c12 (stereo not drawn) | -5.64% (active) |
| CNC(=O)c1cc(Oc2ccc3nc(NC(=O)Nc4ccc(Cl)c(C(F)(F)F)c4)sc3c2)ccn1 | -64.4% (active) |
| C[C@@H](Oc1cc(-n2cnc3ccc(CN4CCN(C)CC4)cc32)sc1C(N)=O)c1ccccc1C(F)(F)F | 6.39% (active) |
| Oc1ccc(C(c2ccc(O)cc2)C(Cl)(Cl)Cl)cc1 | 102% (inactive) |
| C[C@H](NC(=O)c1c(N)nn2cccnc12)c1cc2cccc(C#Cc3cnn(C)c3)c2c(=O)n1-c1ccccc1 | 19.1% (inactive) |
| COc1cc(CCc2cc(NC(=O)c3ccc(N4C[C@@H](C)N[C@@H](C)C4)cc3)n[nH]2)cc(OC)c1 | 38.6% (inactive) |
| CNC(=O)CN1CCC(Oc2cc3c(Nc4cccc(Cl)c4F)ncnc3cc2OC)CC1 | 51.8% (inactive) |
| Cc1oc2c(C(=O)N/N=C\c3ccc(O)cc3O)c[nH]c2c1C | 5.43% (active) |
| CCCCCc1ccc(C)cc1OC(=O)CCl | 110% (inactive) |
| COc1cc2ncnc(Oc3cccc(NC(=O)Nc4cc(C(C)(C)C(F)(F)F)on4)c3)c2cc1OC | 39.5% (inactive) |
| COc1cc(Nc2ncc3c(n2)-c2ccc(Cl)cc2C(c2c(F)cccc2OC)=NC3)ccc1C(=O)O | 89.1% (inactive) |
| CC[C@H](Nc1ncnc2nc[nH]c12)c1nc2cccc(F)c2c(=O)n1-c1ccccc1 | 37.5% (inactive) |
| CN1CCN(CCOc2cc(OC3CCOCC3)c3c(Nc4c(Cl)ccc5c4OCO5)ncnc3c2)CC1 | 48.1% (inactive) |
| Nc1nc(Nc2ccccc2)c(C=Nc2ccccc2)c(=O)[nH]1 | 93.5% (inactive) |
| CNC(=O)c1cc(Oc2cccc3nc(Nc4ccc(Oc5ccccc5)cc4)ccc23)ccn1 | 72.5% (inactive) |
| CN1CC[C@@H](c2c(O)cc(O)c3c(=O)cc(-c4ccccc4Cl)oc23)[C@@H]1CO | 4.31% (active) |
| Cc1[nH]n(C(N)=S)c(=O)c1N=Nc1ccc(S(=O)(=O)Nc2ccncn2)cc1 | 103% (inactive) |
| COCCN1CCN(Cc2ccc(-c3n[nH]c4c3C(=O)c3c(NC(=O)NN5CCOCC5)cccc3-4)cc2)CC1 | 5.39% (active) |
| CN(c1ncccc1CNc1nc(Nc2ccc3c(c2)CC(=O)N3)ncc1C(F)(F)F)S(C)(=O)=O | 11.3% (inactive) |
| COc1cc(N2CCC(N3CCN(C)CC3)CC2)ccc1Nc1ncnc(Nc2ccccc2S(=O)(=O)C(C)C)n1 | 99.7% (inactive) |

| SMILES | growth |
| --- | --- |
| O=C(COc1ccc(/C=C2\Cc3ccc(Cl)cc3C2=O)cc1)Nc1nccs1 | 95.8% (inactive) |
| O=C(c1ccc(/C=C/c2n[nH]c3ccccc23)cc1)N1CCNCC1 | 37.7% (inactive) |
| O=C(O)C1(Cc2cccc(Nc3nccs3)n2)CCC(Oc2cccc(Cl)c2F)CC1 (stereo not drawn) | 75% (inactive) |
| Cc1cc(O)cc(-c2c(-c3ccnc(-c4cccnc4)c3)cnn2C)c1 | 67.7% (inactive) |
| Cc1c(CN2CCN(C(=O)[C@H](C)O)CC2)sc2c(N3CCOCC3)nc(-c3cnc(N)nc3)nc12 | -19% (active) |
| CN1CCN(c2ccc(C(=O)Nc3n[nH]c4ccc(Cc5cc(F)cc(F)c5)cc34)c(NC3CCOCC3)c2)CC1 | -95.1% (active) |
| C#Cc1cccc(Nc2ncnc3cc(OCCOC)c(OCCOC)cc23)c1 | 57.5% (inactive) |
| COc1ccc(Nc2ncccc2NC(=O)c2cn(Cc3cccc(Oc4ccccc4)c3)nn2)cc1 | 102% (inactive) |
| O=C1NC(=O)[C@@H](c2cn3c4c(cccc24)CCC3)[C@@H]1c1c[nH]c2ccccc12 | 21.5% (inactive) |
| Cc1cc(-c2cc(O)ccc2Cl)cc2nnc(Nc3ccc(OCCN4CCCC4)cc3)nc12 | -60.6% (active) |
| C=CCN(/C=C1/C(=O)O[C@H](COC)[C@@]2(C)C1=C(O)C(=O)C1=C2[C@H](OC(C)=O)C[C@]2(C)C(=O)CC[C@@H]12)CC=C | 4.54% (active) |
| CNC(=O)c1nn(C)c2c1C(C)(C)Cc1cnc(Nc3ccc(N4CCN(C)CC4)cc3)nc1-2 | 12.3% (inactive) |
| CC(C)Nc1cc(-c2c[nH]c(C(=O)N[C@H](CO)c3cccc(Cl)c3)c2)c(Cl)cn1 | 42.4% (inactive) |
| COc1ccc(Cc2cc(-c3ccccc3C)n[nH]c2=O)cc1 | 105% (inactive) |
| CC(C)[C@@H]1CC[C@@H]2[C@@H]1[C@H](OC(=O)/C=C/c1ccccc1)[C@]1(C(C)C)C[C@@H](OC(=O)CO)[C@@]2(C)O1 | 78.1% (inactive) |
| Cc1ncc(-c2ccnc(Nc3ccc(S(C)(=O)=O)cc3)n2)n1C(C)C | 4.84% (active) |
| C/C=C/C=N/NC(=S)Nc1ccccc1 | 106% (inactive) |
| Cc1nn(-c2ccccc2)c2c1N=c1s/c(=C\c3cn(-c4ccccc4)nc3-c3ccc(Cl)cc3)c(=O)n1C(C)N2 (stereo not drawn) | 77.1% (inactive) |
| COc1cc2c(cc1OCCCN1Cc3ccc(OCCCCC(=O)N4CCC(CCN5CCCC5)CC4)cc3C1)N=C(N)C21CCCC1 | 85.4% (inactive) |
